Screens (PubChem)
Hits are enriched below; roughly 6.7% of the tested compounds scored in any of these assays.
FBA Mtb inh – inhibits M. tuberculosis FBA enzyme; P9WQA3; purified M. tuberculosis FBA, fluorescence read-out; inhibition, % at 1 µM; 360,000 tested, 2.3% active; AID 588726; in the data active = inhibition above about 27%
Target sequence (P9WQA3 whole entry, looked up): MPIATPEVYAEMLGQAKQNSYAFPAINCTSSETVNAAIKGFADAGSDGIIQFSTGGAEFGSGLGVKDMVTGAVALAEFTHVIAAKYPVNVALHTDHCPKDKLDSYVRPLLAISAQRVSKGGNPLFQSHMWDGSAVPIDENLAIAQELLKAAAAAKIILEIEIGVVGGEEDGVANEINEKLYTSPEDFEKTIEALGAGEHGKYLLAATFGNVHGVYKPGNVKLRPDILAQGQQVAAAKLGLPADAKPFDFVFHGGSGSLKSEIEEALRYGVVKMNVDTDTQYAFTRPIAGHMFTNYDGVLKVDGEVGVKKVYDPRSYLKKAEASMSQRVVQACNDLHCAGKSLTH
BoNT A protease – BoNT A light chain protease inhibition; multiplex microsphere protease substrate cleavage, flow cytometry; inhibition, % at 10 µM; 360,000 tested, 0.17% active; AID 588499
Bead autofluor – compound fluorescence in toxin protease inhibitor counterscreen; compound autofluorescence counterscreen, microsphere flow cytometry; active compounds read high; fluorescence intensity (test concentration not listed); 360,000 tested, 3.1% active; in the data active = fluorescence intensity above about 16000; inconclusive = no clear call, values can overlap the other calls
BoNT-F LC inh – inhibitors of Botulinum neurotoxin F light chain protease; 360,000 tested, 0.22% active; inhibition, % at 10 µM; Multiplex microsphere protease cleavage assay, flow cytometry; in the data active = inhibition above about 35%, passing the limit was not always enough; inconclusive = no clear call, values can overlap the other calls
Anthrax LF prot – anthrax lethal factor protease inhibition. inhibition, % at 10 µM. 360,000 tested, 0.12% active. P15917. multiplex microsphere protease cleavage assay, LF. AID 588501
GDH-TPI inh – counter-screen for M. tuberculosis FBA inhibitors: GDH-TPI coupled enzymes; 360,000 tested, 1.2% active; inhibition, % at 4.8 µM; GDH-TPI coupled enzyme counterscreen, NADH absorbance; in the data active = inhibition above about 30%
Numbers stand for hits. Rule as the data show it, unless noted: active = inhibition above about 30%; inconclusive = no clear call, values can overlap the other calls; inactive = below that.

Screening Oc1ccc(Cl)cc1CNc1ccc(Br)cn1 returned FBA Mtb inh inactive, BoNT A protease inactive, Bead autofluor 23615, BoNT-F LC inh inactive, Anthrax LF prot inactive and GDH-TPI inh inactive.
Screening COc1ccccc1NC(=O)c1nc[nH]c1C(=O)Nc1ccccc1OC returned FBA Mtb inh inactive, BoNT A protease inactive, Bead autofluor inactive, BoNT-F LC inh inactive, Anthrax LF prot inactive and GDH-TPI inh inactive.
Screening Clc1ccc(-n2ncc3c(NCc4ccccn4)ncnc32)cc1 returned FBA Mtb inh inactive, BoNT A protease inactive, Bead autofluor 19639, BoNT-F LC inh inactive, Anthrax LF prot inactive and GDH-TPI inh inactive.
`CCN(CC)CCNS(=O)(=O)c1ccc(Cl)cc1` gave FBA Mtb inh inactive, BoNT A protease inactive, Bead autofluor inactive, BoNT-F LC inh inactive, Anthrax LF prot inactive and GDH-TPI inh inactive.
For CCOc1ccc(N/N=C(/C#N)C(N)=O)cc1 the results were FBA Mtb inh inactive, BoNT A protease inactive, Bead autofluor inactive, BoNT-F LC inh inactive, Anthrax LF prot inactive and GDH-TPI inh 33.
For CC(C)(C)NC(=O)C(c1ccccc1F)N(Cc1ccco1)C(=O)c1csnn1 (stereo not drawn) the results were FBA Mtb inh inactive, BoNT A protease inactive, Bead autofluor 16964, BoNT-F LC inh inactive, Anthrax LF prot inactive and GDH-TPI inh inactive.
`O=C(O)c1ccc(N/N=C/c2ccc(OC(=O)c3cccc(Cl)c3)cc2)cc1` gave FBA Mtb inh inactive, BoNT A protease inactive, Bead autofluor inactive, BoNT-F LC inh inactive, Anthrax LF prot inactive and GDH-TPI inh 31.4.
`Cc1cccc(S(=O)(=O)C(C#N)c2nc3ccccc3nc2N2CCCC2)c1` (stereo not drawn) gave FBA Mtb inh 74, BoNT A protease inactive, Bead autofluor inactive, BoNT-F LC inh inactive, Anthrax LF prot inactive and GDH-TPI inh inactive.
CCOC(=O)C1=C(N)OC2=C(C(=O)CCC2)C1c1sccc1C (stereo not drawn) was read as FBA Mtb inh inactive, BoNT A protease inactive, Bead autofluor inactive, BoNT-F LC inh inactive, Anthrax LF prot inactive and GDH-TPI inh inactive.
COc1ccccc1N1CCN(C(=O)CSc2nc(C)cc(=O)[nH]2)CC1 was read as FBA Mtb inh inactive, BoNT A protease inactive, Bead autofluor 17183, BoNT-F LC inh inactive, Anthrax LF prot inactive and GDH-TPI inh inactive.
For Cc1nc2c(-c3ccccc3)c(C)nn2c(C)c1CCC(=O)N1CCC2(CC1)OCCO2 the results were FBA Mtb inh inactive, BoNT A protease inconclusive, Bead autofluor inconclusive, BoNT-F LC inh 62, Anthrax LF prot inconclusive and GDH-TPI inh inactive.
`Cc1oc(-c2ccc(Cl)cc2)nc1CN1CCCC(C(=O)NCc2ccccn2)C1` (stereo not drawn) gave FBA Mtb inh inactive, BoNT A protease inactive, Bead autofluor 22724, BoNT-F LC inh inactive, Anthrax LF prot inactive and GDH-TPI inh inactive.
For CCN(c1cccc(C)c1)S(=O)(=O)c1ccc2[nH]c(=O)c(=O)[nH]c2c1 the results were FBA Mtb inh inactive, BoNT A protease inactive, Bead autofluor 21312, BoNT-F LC inh inactive, Anthrax LF prot inactive and GDH-TPI inh inactive.
COc1ccc(S(=O)(=O)Nc2ccccc2OC)cc1C was read as FBA Mtb inh inactive, BoNT A protease inactive, Bead autofluor inactive, BoNT-F LC inh inactive, Anthrax LF prot inactive and GDH-TPI inh inactive.
C=CCn1c(CCNC(=O)c2ccco2)nc2ccccc21 was read as FBA Mtb inh inactive, BoNT A protease inactive, Bead autofluor inactive, BoNT-F LC inh inactive, Anthrax LF prot inactive and GDH-TPI inh inactive.
For OC[C@@H]1CN(Cc2ccc(-c3ccccc3)cc2)C[C@H](n2cnc3c(N4CCCC4)ncnc32)O1 the results were FBA Mtb inh inactive, BoNT A protease inactive, Bead autofluor inactive, BoNT-F LC inh inactive, Anthrax LF prot inactive and GDH-TPI inh inactive.
`NC(Cc1ccccc1)c1csc(Nc2nncc3ccccc23)n1` (stereo not drawn) gave FBA Mtb inh inactive, BoNT A protease inactive, Bead autofluor inactive, BoNT-F LC inh inactive, Anthrax LF prot inactive and GDH-TPI inh inactive.
Screening CN(C)/C=C/C(=O)c1cnc(-c2cccc(Cl)c2)s1 returned FBA Mtb inh inactive, BoNT A protease inactive, Bead autofluor inactive, BoNT-F LC inh 42.3, Anthrax LF prot inactive and GDH-TPI inh inactive.
For CCn1c(SCC(=O)c2cccs2)nnc1-c1ccco1 the results were FBA Mtb inh inactive, BoNT A protease inactive, Bead autofluor inactive, BoNT-F LC inh inactive, Anthrax LF prot inactive and GDH-TPI inh inactive.
Cc1nc2ccccc2n1CC(=O)NN was read as FBA Mtb inh inactive, BoNT A protease inactive, Bead autofluor inactive, BoNT-F LC inh inactive, Anthrax LF prot inactive and GDH-TPI inh inactive.
For CC(NC(=O)c1ccccc1)c1ccc(Br)cc1 (stereo not drawn) the results were FBA Mtb inh inactive, BoNT A protease inactive, Bead autofluor inactive, BoNT-F LC inh inactive, Anthrax LF prot inactive and GDH-TPI inh inactive.
O=C(NC1=NCCS1)c1cc(-c2cccc(Br)c2)nc2ccccc12 was read as FBA Mtb inh inactive, BoNT A protease inactive, Bead autofluor inactive, BoNT-F LC inh inactive, Anthrax LF prot inactive and GDH-TPI inh inactive.
Screening CS(=O)(=O)Nc1ccc(OCc2ccccc2)cc1 returned FBA Mtb inh inactive, BoNT A protease inactive, Bead autofluor 24301, BoNT-F LC inh inactive, Anthrax LF prot inactive and GDH-TPI inh inactive.
Screening O=C(CN1C(=O)c2ccccc2C1=O)Nc1sc2c(c1C(=O)NCC1CCCO1)CCC2 (stereo not drawn) returned FBA Mtb inh inactive, BoNT A protease inactive, Bead autofluor 22614, BoNT-F LC inh inactive, Anthrax LF prot inactive and GDH-TPI inh inactive.
Screening CCOC(=O)Cc1c(C)nc2c(-c3ccc(Cl)cc3)c(C)[nH]n2c1=O returned FBA Mtb inh inactive, BoNT A protease inactive, Bead autofluor inactive, BoNT-F LC inh inactive, Anthrax LF prot inactive and GDH-TPI inh inactive.
For COc1cc(/C=C2\N=C(C)OC2=O)cc(OC)c1OC the results were FBA Mtb inh inactive, BoNT A protease inactive, Bead autofluor inactive, BoNT-F LC inh inactive, Anthrax LF prot inactive and GDH-TPI inh inactive.
`CC1=C(C(=O)N(C(C)C)C(C)C)CC(CC(=O)NC(c2ccccc2)c2ccccc2)C(=O)N1CCC1=CCCCC1` (stereo not drawn) gave FBA Mtb inh inactive, BoNT A protease inactive, Bead autofluor inactive, BoNT-F LC inh inactive and Anthrax LF prot inactive.
Screening CCCOP(=O)(c1ccc(N(C)C)cc1)C(O)c1ccncc1 (stereo not drawn) returned FBA Mtb inh inactive, BoNT A protease inactive, Bead autofluor 19418, BoNT-F LC inh inactive, Anthrax LF prot inactive and GDH-TPI inh inactive.
For O=[N+]([O-])c1ccc2c([N+](=O)[O-])ccc3c2c1CC3 the results were FBA Mtb inh inactive, BoNT A protease inactive, Bead autofluor inactive, BoNT-F LC inh inactive, Anthrax LF prot inactive and GDH-TPI inh inactive.
O=C(NC(Cc1ccccc1)C(=O)N1CCN(S(=O)(=O)c2ccccc2)CC1)c1ccccc1 (stereo not drawn) was read as FBA Mtb inh inactive, BoNT A protease inactive, Bead autofluor inactive, BoNT-F LC inh inactive, Anthrax LF prot inactive and GDH-TPI inh inactive.
For COc1ccc(OCCSc2nc(-c3ccccc3)cc(=O)[nH]2)cc1 the results were FBA Mtb inh inactive, BoNT A protease inactive, Bead autofluor inactive, BoNT-F LC inh inactive, Anthrax LF prot inactive and GDH-TPI inh inactive.
